Measurements from PubChem BioAssay (NCI).
The panel holds about 79,000 compounds, 15% with a hit somewhere; the sample as a whole holds those more often. Values without a mark were called inactive. Calls of active or inactive are those of the source. Cut-off read from the data, not from the text of the source: active = growth inhibition above about 70%; inactive = the rest.

Assays:
[1] = NCI Yeast Anticancer Drug Screen. Data for the rad50 strain (AID 155);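 note: 0% = growth of vehicle-only cultures of the same strain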; conditions: S. cerevisiae rad50 strain growth inhibition; at 50.0 µM; active compounds read high
Outline: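 Inhibition values express reduced yeast growth in compound-treated cultures relative to vehicle-treated controls.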

[2] = NCI Yeast Anticancer Drug Screen. Data for the mec2-1 strain (AID 157); conditions: S. cerevisiae mec2-1 strain, at 50.0 µM, active compounds read high
Outline: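 mec2-1 yeast strain, carrying an alteration in DNA damage repair or cell cycle control, was exposed to compounds; growth inhibition was measured relative to vehicle-treated controls.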

[3] = NCI Yeast Anticancer Drug Screen. Data for the sgs1 mgt1 strain (AID 161);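 note: 0% = growth of cultures given vehicle only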; conditions: S. cerevisiae sgs1 mgt1 strain, at 50.0 µM, active compounds read high
Outline: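 Growth of a repair-deficient yeast mutant was monitored after compound treatment and expressed as inhibition relative to vehicle-treated cultures.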

[4] = NCI Yeast Anticancer Drug Screen. Data for the cln2 rad14 strain (AID 165);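 note: 0% = growth equal to vehicle treated cultures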; conditions: S. cerevisiae cln2 rad14 strain, at 50.0 µM, active compounds read high
Outline: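 Yeast carrying cln2 and rad14 alterations (cell cycle control and DNA damage repair) were exposed to compounds. Growth inhibition was measured against vehicle-treated controls.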

[5] = NCI Yeast Anticancer Drug Screen. Data for the bub3 strain (AID 167); conditions: S. cerevisiae bub3 mutant strain, at 50.0 µM, active compounds read high
Outline: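 Steps: expose the mutant yeast strain to compound; grow alongside vehicle-treated cultures; measure growth; express inhibition against the vehicle cultures.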

[6] = NCI Yeast Anticancer Drug Screen. Data for the mlh1 rad18 strain (AID 175); conditions: S. cerevisiae mlh1 rad18 strain growth inhibition; at 50.0 µM; active compounds read high
Outline: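 Growth inhibition of the yeast strain was measured after compound exposure and expressed relative to vehicle-treated controls. The strain carries defined defects in DNA damage repair.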

Structure (SMILES) | growth inhibition [1] | growth inhibition [2] | growth inhibition [3] | growth inhibition [4] | growth inhibition [5] | growth inhibition [6]
C=C1c2nc3ccccc3n2C=C(c2ccccc2)N1c1ccc([N+](=O)[O-])cc1 | 8.05% | 41.6% | 3.75% | 13.6% | 22.4% | 27.9%
NC(=O)C(O)(c1ccc(Br)cc1)C(Cl)Cl (stereo not drawn) | 4.65% | 3.05% | -5.55% | 9.05% | 11.6% | 5.95%
O=[N+]([O-])c1cccc(-c2cc3ccccn3c2)c1 | 28.9% | 7% | 13.8% | 5.6% | -1.95% | 6.85%
O=CN/C=C\c1cc(O)ccc1O | 3.1% | 4.45% | -2.6% | 21.4% | 16.9% | 13.1%
CC1(O)CC2(O)C=CC3=C(C(=O)c4cccc(O)c4C3=O)C2(O)C(=O)C1O (stereo not drawn) | 14.2% | 4.1% | 30.4% | 15.8% | 22.9% | 16.6%
COc1ccc(NC(=O)CSc2nnc(-c3ccc(NC(C)=O)cc3)o2)cc1 | 22.5% | 2.2% | 35.6% | 22.2% | 36% | 0.55%
CC(=O)Nc1ccc(N)cc1-c1ccc(N)cc1 | -2.75% | -16.9% | 1.5% | 29.1% | 5.25% | -18%
O=C(O)CC/C(=N\Nc1ccc([N+](=O)[O-])cc1[N+](=O)[O-])c1ccccc1 | 0.7% | 26.4% | 44.3% | -18.4% | 16.2% | 30.3%
O=C(O)CNC1=NCCN1 | -0.8% | 2.5% | -8.4% | -41.4% | -24.1% | -3.2%
CN(C)c1ccc(C(=O)CCCN2CCC(O)(c3ccc(Cl)cc3)CC2)cc1 | 37.4% | 14.8% | 36.6% | 6.4% | 18.1% | 21.9%
CCNCc1cc(Nc2cc(C)nc(/N=C(\N)Nc3ccc(Cl)c(Cl)c3)n2)ccc1OC | 98.8% (active) | 99% (active) | 99.3% (active) | 97.5% (active) | 98.2% (active) | 98.4% (active)
C#CCOC(=O)c1ccccc1O | 15.2% | 2.8% | 17.4% | 13.4% | 16.9% | 12.2%
O=C1C2C3C=CC(O3)C2C(=O)N1N=C1CCCCC1 (stereo not drawn) | 10.4% | 13.2% | 14.2% | 8.65% | 12.6% | 19.4%
CC(=O)/C=C1\N(C)c2ccccc2C1(C)C | 2.1% | -12.3% | -2.05% | -8.55% | -2.9% | -10.9%
CO[C@H]1CC[C@@]2(C)C(=CC[C@H]3[C@@H]4CC[C@H]([C@H](C)CCCC(C)C)[C@@]4(C)CC[C@@H]32)C1 | -4.65% | -20.4% | 18.1% | 24.7% | 17.2% | 9%
CC1(C)OC2C(=O)OC(COCc3ccccc3)C2O1 (stereo not drawn) | 16.7% | 2.2% | 4.25% | 11.1% | 8.5% | 34%
C=CCCC(=O)CC(=O)OCC | -25.1% | -22.7% | -10.7% | 10.3% | -8% | 6.15%
O=C1c2ccccc2-c2cccc3ccc(-c4ccccc4)c1c23 | 4.85% | 1.9% | -10.2% | -2.85% | -7.25% | 12.5%
COc1ccc(-n2c(N)c(C#N)c(C#N)c2-c2cccc([N+](=O)[O-])c2)cc1 | 6% | 9.75% | -62.8% | -3.1% | -18.9% | -48.5%

Structure (SMILES) | growth inhibition [1] | growth inhibition [2] | growth inhibition [3] | growth inhibition [4] | growth inhibition [5] | growth inhibition [6]
CCN(CC)CCNCc1ccc(Cl)cc1 | -16.5% | -38.8% | 3.95% | 6.15% | -8.7% | -16.1%
Nc1nc(N)c(NC(=O)CCCO)c(=O)[nH]1 | -3.95% | -2.35% | -13.3% | 6.8% | -23.8% | -53%
CC(=O)c1cc(C)ccc1Br | 7.2% | 6.65% | -16.3% | 0.5% | -7.85% | 7.35%
COc1ccc(OC(=O)Nc2cccc(Cl)c2)cc1 | 8.4% | 39.1% | 29.8% | -11.3% | 31.4% | 55.6%
[N-]=[N+]=NC(=O)c1cccc2c1Cc1ccccc1-2 | 8.85% | 0.75% | -4.05% | -40.9% | -11.5% | -0.4%
CC(=O)O/C1=C\CCCCCCCCCC1 | 6.95% | -27.5% | 28.3% | 18.9% | 13.5% | -1.45%
CCOC(=O)NC(CC)c1ccc2oc3ccccc3c2c1 (stereo not drawn) | -10.5% | 1.9% | 20.4% | -4.15% | 32% | -15.3%
OCC(Cl)(Cl)C(Cl)(Cl)CO | 8.2% | -14.5% | -12.7% | -0.95% | -28.6% | -17.8%
CCCCCC(=O)N1SC(NC(=O)OC)=Nc2ccccc21 | 63.5% | 47.5% | 64.8% | 84.3% (active) | 90.6% (active) | 83.5% (active)
Cc1ccc(S(=O)(=O)OC2CCC3(C)C(=CCC4C3CCC3(C)C(C(C)CCCC(C)C)CCC43)C2)cc1 (stereo not drawn) | 51.8% | 26.8% | 49.8% | 10.8% | 2.5% | 37.5%
ClCc1c(-c2ccccc2)nn(-c2ccccc2)c1CCl | 8.65% | 14.2% | 38.5% | 6.05% | 57.5% | 37%
COc1ccccc1C(=O)C(CN(C)C)CN(C)C | -2.5% | -19.2% | 6.65% | 15.3% | -23.3% | 13.7%
c1ccc2c(c1)CCc1ccccc1N2 | 1.65% | 13.8% | -28.9% | 6.45% | 15.1% | -3.4%
CC(C)(C)c1ccc(O)c(C(O)c2ccncc2)c1 (stereo not drawn) | 7.3% | -12.4% | 9.15% | -6.75% | 1.6% | 16.6%
O=[S@]1Nc2cc(N=Nc3ccccc3)ccc2S1 | -3.45% | 16.1% | 0.15% | -10.5% | -5.05% | -12.1%
COc1ccc(CC2COC(=O)[C@@H]2Cc2ccc(O)cc2)cc1OC (stereo partly drawn) | -32.9% | -43.5% | -14.1% | -2.85% | 4% | -7.55%
Fc1ccc(F)c(C(Nc2nncs2)Nc2nncs2)c1 | 7.3% | -8.75% | 7.75% | 2.4% | 8.45% | 7.85%
O=c1nc(Oc2ccccc2)nc2ccc(Cl)nn12 | 3.4% | 31.4% | 6.95% | 5.7% | 40.9% | 3.1%
COc1ccc(CN2CCCN(Cc3ccc(OC)cc3OC)C2c2cc(OC)ccc2OC)c(OC)c1 | -0.85% | -0.85% | 1.3% | 10.5% | -1.85% | -0.4%
